In PubChem BioAssay one finds composite z-score and z-score data, which are given here for five molecules.

Calls of active or inactive are those of the source. Unless noted, no rule for the calls is given here.

A short description of experiment [1]: compounds binding Alexa647 anti-His antibody – biochemical, small-molecule microarray, 635 nm fluorescence, artefact control for SMM control protein annotation, primary screen (AID 1128).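 Also: score merges feature fluorescence with signal-to-noise for each printed compound spot.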 The note with it: higher = more signal.
Experiment [2] has as its system Human papillomavirus type 1a E7 protein (residues 1-88). The experiment in a line: HPV1a E7 small-molecule binders, primary screen, biochemical, small-molecule microarray, residues 1-88, 635 nm (AID 1129). The following applies: small-molecule microarray binding, fluorescence 635 nm; higher = more signal.
Experiment [3] addresses Focal adhesion kinase 1 (Homo sapiens) (UniProt Q05397). Nature of the experiment: PTK2 protein binding on printed compound slides – biochemical, small-molecule microarray, 635/667 nm fluorescence, BSA, DTT, primary screen (AID 1130).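 Also: composite of spot emission at 667 nm and signal to noise over triplicate slides.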 The following applies: 635 nm fluorescence, higher = more signal.
Experiment [4] has as its system Fibrinogen (Alexa647-labelled). The experiment in a line: Alexa647-fibrinogen binding to printed small molecules – biochemical, small-molecule microarray, 635/667 nm fluorescence, artefact control for SMM control-protein annotation, profiling panel (AID 1131).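 Also: z-score merges 667 nm fluorescence with per-spot signal-to-noise over triplicate slides.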 The following applies: fibrinogen-A647 binding fluorescence, higher = more signal.
The target of experiment [5] is Follistatin (Homo sapiens) (UniProt P19883). The experiment in a line: FST protein binding to printed compounds – biochemical, small-molecule microarray, 635/667 nm fluorescence, primary screen (AID 1132). The following applies: 635 nm fluorescence, higher = more signal.
Chain of Follistatin (Homo sapiens) (P19883 whole entry, looked up): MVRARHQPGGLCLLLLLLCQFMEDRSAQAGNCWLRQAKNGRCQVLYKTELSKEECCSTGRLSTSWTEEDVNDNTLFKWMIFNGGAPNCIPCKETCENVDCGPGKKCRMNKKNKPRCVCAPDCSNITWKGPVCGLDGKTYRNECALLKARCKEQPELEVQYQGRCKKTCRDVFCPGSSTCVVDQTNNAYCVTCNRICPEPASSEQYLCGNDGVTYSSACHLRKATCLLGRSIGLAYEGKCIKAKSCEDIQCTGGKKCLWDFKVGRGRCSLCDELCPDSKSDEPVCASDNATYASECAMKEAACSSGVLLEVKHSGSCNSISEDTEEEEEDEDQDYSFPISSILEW
Experiment [6] deals with Fibroblast growth factor 2 (Homo sapiens) (UniProt P09038). The experiment in a line: basic fibroblast growth factor binding to printed compounds – biochemical, small-molecule microarray, 635/667 nm fluorescence, primary screen (AID 1133). The following applies: FGF2, fluorescence 635/667, higher = more signal.
Chain of Fibroblast growth factor 2 (Homo sapiens) (P09038 whole entry, looked up): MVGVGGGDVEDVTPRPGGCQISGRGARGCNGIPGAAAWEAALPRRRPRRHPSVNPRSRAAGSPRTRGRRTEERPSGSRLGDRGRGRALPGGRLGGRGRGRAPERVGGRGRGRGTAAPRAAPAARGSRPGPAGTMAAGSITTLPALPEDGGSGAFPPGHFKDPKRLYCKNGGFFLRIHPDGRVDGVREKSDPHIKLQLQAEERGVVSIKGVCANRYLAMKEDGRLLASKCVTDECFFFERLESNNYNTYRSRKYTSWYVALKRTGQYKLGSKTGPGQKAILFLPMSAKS
Experiment [7] is described as follows: JC-1 mitochondrial potential readout, lung cancer cells – cell-based, A549, JC-1 fluorescence, basal, 24 h, 100 nL, profiling panel (AID 1138).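 Also: A549 lung adenocarcinoma cells under basal conditions with no added stimulus; test concentration not given here.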 The following applies: higher = more signal.
For the next experiment, the system named is Lefty1. Nature of the experiment: Lefty1 protein binding to printed compounds – biochemical, small-molecule microarray, 635/667 nm fluorescence, primary screen (AID 1139). The following applies: fluorescence 635/667, higher = more signal.
The test system of experiment [8] is wheat germ agglutinin (Triticum aestivum), Alexa647-labelled. Nature of the experiment: Alexa647-WGA lectin binding to printed small molecules – biochemical, small-molecule microarray, 635/667 nm fluorescence, artefact control for SMM control-protein annotation, profiling panel (AID 1140).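 Also: score merges 667 nm feature emission with signal to noise over triplicate slides.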 The note with it: WGA-A647 binding, 635 nm fluorescence, higher = more signal.

For experiment [9], the target named is Luciferin 4-monooxygenase (Photinus pyralis) (UniProt P08659). Nature of the experiment: inhibition of purified Photinus pyralis luciferase – biochemical, luminescence, purified enzyme, 2006 set, primary screen (AID 1141).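 Also: cell-free assay with purified firefly luciferase at 100 ng per well in PBS; test concentration not given here.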 The following applies: purified firefly luciferase, SteadyGlo luminescence, 30 min; higher = more signal, called active from +8 up or from −8 down.
Chain of Luciferin 4-monooxygenase (Photinus pyralis) (P08659 whole entry, looked up): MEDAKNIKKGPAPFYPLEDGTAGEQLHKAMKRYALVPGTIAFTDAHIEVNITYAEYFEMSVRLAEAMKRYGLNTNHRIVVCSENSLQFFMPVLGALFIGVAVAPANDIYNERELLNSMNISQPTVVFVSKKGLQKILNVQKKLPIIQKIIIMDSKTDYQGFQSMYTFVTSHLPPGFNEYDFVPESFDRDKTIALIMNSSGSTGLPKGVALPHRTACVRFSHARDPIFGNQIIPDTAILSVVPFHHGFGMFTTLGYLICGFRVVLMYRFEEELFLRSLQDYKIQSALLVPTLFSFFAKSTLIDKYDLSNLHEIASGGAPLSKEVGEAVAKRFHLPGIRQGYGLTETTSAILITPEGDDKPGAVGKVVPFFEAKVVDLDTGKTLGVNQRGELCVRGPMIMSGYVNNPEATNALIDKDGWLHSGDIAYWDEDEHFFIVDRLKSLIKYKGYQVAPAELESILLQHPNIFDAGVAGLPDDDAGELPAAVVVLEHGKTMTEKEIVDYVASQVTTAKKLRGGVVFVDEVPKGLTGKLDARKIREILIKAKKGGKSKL

Experiment [10] concerns Wnt5a (protein binding on small-molecule microarray). The experiment in a line: small molecules binding Wnt5a protein – biophysical, small-molecule microarray, 635/667 nm fluorescence, primary screen (AID 1142).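 Also: fluorescence read at 667 nm with signal to noise per printed feature.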 The note with it: 635 nm fluorescence, higher = more signal.
A short description of experiment [11]: ATP-based viability of Huh7 replicon cells – cell-based, CellTiter-Glo luminescence, basal, 48 h, cytotoxicity control for HCV replication inhibitor project, primary screen (AID 1143).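 Also: Huh7 hepatoma cells carrying a hepatitis C replication reporter with no stimulus; test concentration not given here.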 The note with it: higher = more signal, called active from +8 up or from −8 down. A general note: In antiviral work, replicon cells carry a viral genome segment that copies itself.

Experiment [12] is described as follows: Pseudomonas biofilm growth suppression – PAO1 strain, BacTiter-Glo luminescence, LB-PBS, primary screen (AID 1144). The following applies: P. aeruginosa PAO1 biofilm, 12 h, higher = more signal.
Experiment [13] in a line: basal CRE-LacZ reporter activity in PC12 – cell-based, unstimulated, primary screen (AID 1145). The following applies: no forskolin, luminescence, 4.5 h, higher = more signal, called active from +8 up or from −8 down.
The nature of experiment [14]: forskolin-driven CRE-LacZ activity in PC12 – cell-based, CRE-LacZ reporter, forskolin-stimulated, primary screen (AID 1146).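 Also: PC12 cells with 6xCRE LacZ reporter stimulated by forskolin 10 µM; beta-galactosidase reporter signal reflecting CREB driven transcription.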 The following applies: luminescence, 4.5 h, higher = more signal, called active from +8 up or from −8 down.
For experiment [15], the target named is Streptavidin (Streptomyces avidinii) (UniProt P22629). The experiment in a line: compounds binding control protein streptavidin – biophysical, small-molecule microarray, 635/667 nm fluorescence, artefact control for SMM compound annotation, primary screen (AID 1147).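 Also: signal reflects streptavidin binding to arrayed compounds as a control protein.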 The note with it: higher = more signal.
Chain of Streptavidin (Streptomyces avidinii) (P22629 whole entry, looked up): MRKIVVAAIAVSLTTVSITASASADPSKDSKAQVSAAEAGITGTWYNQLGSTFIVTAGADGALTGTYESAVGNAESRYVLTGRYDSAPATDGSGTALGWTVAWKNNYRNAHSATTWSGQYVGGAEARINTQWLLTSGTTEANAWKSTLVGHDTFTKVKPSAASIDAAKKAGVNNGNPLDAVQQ
Experiment [16] can be described thus: probe aInhba binding on compound microarray – biochemical, small-molecule microarray, 635/667 nm fluorescence, primary screen (AID 1148).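 Also: score merges 667nm spot fluorescence with signal-to-noise for antibody binding to printed compounds.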 The following applies: higher = more signal.
The target of experiment [17] is Torsin-1A (Homo sapiens) (UniProt O14656). Nature of the experiment: TOR1A wild-type binding on microarray – cell lysate, small-molecule microarray, lysate, 635/667 nm, primary screen (AID 1149). The note with it: COS7 hTOR1A-WT lysate, 635 nm fluorescence, higher = more signal.
Chain of Torsin-1A (Homo sapiens) (O14656 whole entry, looked up): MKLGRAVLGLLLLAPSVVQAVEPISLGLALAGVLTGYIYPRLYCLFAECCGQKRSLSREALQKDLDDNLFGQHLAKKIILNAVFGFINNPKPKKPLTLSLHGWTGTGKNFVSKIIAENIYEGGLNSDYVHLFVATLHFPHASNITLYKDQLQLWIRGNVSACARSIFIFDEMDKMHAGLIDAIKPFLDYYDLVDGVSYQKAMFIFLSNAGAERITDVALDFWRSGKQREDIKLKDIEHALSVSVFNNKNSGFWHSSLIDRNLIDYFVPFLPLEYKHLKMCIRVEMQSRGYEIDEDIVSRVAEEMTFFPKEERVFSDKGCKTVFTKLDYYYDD
Experiment [18] shares this target. The experiment in a line: torsin A mutant lysate binding on microarrays – cell lysate, small-molecule microarray, COS7 lysate, 635/667 nm fluorescence, primary screen (AID 1150).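 Also: score pools 667 nm emission and signal to noise measuring lysate protein binding.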 The following applies: COS7 hTOR1A mutant lysate, 635 nm fluorescence, higher = more signal.
Experiment [19] has as its system Sonic hedgehog protein (Shh). The experiment in a line: Sonic hedgehog microarray binding compounds – biochemical, small-molecule microarray, 635/667 nm fluorescence, primary screen (AID 1151).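 Also: Shh protein binding to compounds spotted on small-molecule microarray slides; score combines spot fluorescence intensity with signal-to-noise across triplicate slides.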 The following applies: 635 nm fluorescence, higher = more signal.

Chain of Focal adhesion kinase 1 (Homo sapiens) (Q05397 whole entry, looked up): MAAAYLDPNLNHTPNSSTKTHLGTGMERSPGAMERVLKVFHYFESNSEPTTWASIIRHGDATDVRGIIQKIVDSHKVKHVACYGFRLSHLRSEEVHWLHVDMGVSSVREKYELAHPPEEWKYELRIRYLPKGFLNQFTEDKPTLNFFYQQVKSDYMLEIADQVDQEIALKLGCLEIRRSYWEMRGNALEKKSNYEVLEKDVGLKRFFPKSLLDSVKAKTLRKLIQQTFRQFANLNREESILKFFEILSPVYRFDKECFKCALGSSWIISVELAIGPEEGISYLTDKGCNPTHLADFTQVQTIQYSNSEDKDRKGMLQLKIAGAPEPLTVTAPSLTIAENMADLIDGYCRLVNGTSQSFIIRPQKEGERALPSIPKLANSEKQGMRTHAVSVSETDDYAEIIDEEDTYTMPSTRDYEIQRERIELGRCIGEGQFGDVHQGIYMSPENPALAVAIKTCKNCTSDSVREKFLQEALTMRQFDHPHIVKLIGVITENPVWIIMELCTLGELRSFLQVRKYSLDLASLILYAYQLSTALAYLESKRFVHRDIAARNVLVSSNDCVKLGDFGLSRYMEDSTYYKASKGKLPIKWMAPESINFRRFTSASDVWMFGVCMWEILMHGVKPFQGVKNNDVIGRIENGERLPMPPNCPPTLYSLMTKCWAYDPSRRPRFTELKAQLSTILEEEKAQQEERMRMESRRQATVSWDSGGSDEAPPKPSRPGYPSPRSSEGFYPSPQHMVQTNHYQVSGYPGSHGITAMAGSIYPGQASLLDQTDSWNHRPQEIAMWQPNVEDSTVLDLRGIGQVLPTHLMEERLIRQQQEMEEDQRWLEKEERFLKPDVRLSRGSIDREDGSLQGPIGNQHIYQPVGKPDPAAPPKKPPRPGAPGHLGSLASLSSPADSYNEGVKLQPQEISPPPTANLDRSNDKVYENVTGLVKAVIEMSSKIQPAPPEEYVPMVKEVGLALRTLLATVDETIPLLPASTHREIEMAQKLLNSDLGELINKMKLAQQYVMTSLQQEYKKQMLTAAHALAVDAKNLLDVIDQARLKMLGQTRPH

Consider `C=C(/C(=C/C[C@H](OC(C)=O)c1cccc(OCCO)c1)c1cnc2ccccc2c1)C(C)C`, for which the composite z-score in experiment [1] is -0.373; in experiment [2], 0.68; in experiment [3] it was 0.151; in experiment [4] it was -0.325; in experiment [5], 1.36; in experiment [6] it was 0.429. Also, the composite z-score with Lefty1 amounted to 1.08; in experiment [8] it was 0.961; in [10], 0.217; in experiment [15] it was 0.653; in [16] it was 0.124; with Torsin-1A (Homo sapiens) [17] it was 0.04. For the same molecule, the figures for the composite z-score (with Torsin-1A (Homo sapiens) [18]; in experiment [19]) were 0.491 and 2, respectively. For the same molecule, the z-score in experiment [7] was 1.61; in experiment [9] it was -1.19 (inactive); in experiment [11], -0.262 (inactive); in [12], 0.424 (inactive); in experiment [13], 5.97 (inactive); in experiment [14] it was -0.323 (inactive).
For the molecule `COCCOC(=O)N1C(=O)[C@@]2(c3cc(C#CC4=CCCCC4)ccc31)[C@H](c1ccccc1OCCO)N1[C@H](c3ccccc3)[C@H](c3ccccc3)OC(=O)[C@H]1[C@@H]2C(=O)Nc1nc2ccccc2s1`, the composite z-score in experiment [1] was 1.16; in [2] it was 0.96; in experiment [3], 0.96; in experiment [4] it was 0.868; in experiment [5], 1.19; in experiment [6], 0.731. Moreover, the composite z-score turned out to be 1.09 with Lefty1; 0.754 in experiment [8]; 0.632 in [10]; 0.827 in experiment [15]; 0.0497 in experiment [16]; 0.881 with Torsin-1A (Homo sapiens) [17]. The composite z-score in the experiment with Torsin-1A (Homo sapiens) [18] turned out to be 0.344; in experiment [19], 1.27. For the same molecule, the z-score in [7] was -2.14; in [9] it was -2.08 (inactive); in experiment [11], -2.06 (inactive); in experiment [12] it was 0.305 (inactive); in experiment [13], -0.0526 (inactive); in experiment [14], 0.687 (inactive).
On to `NCCCCCCNC(=O)[C@@H]1C[C@@H]2C(=O)N[C@@H](CCCCN)C(=O)N2[C@@H]1c1cccc(OCCO)c1`, for which the composite z-score in experiment [1] is 1.24; in experiment [2], 1.12; in experiment [3], 1.21; in experiment [4] it was -0.0787; in [5], 0.877; in [6], 0.485. In addition, the composite z-score with Lefty1 is 1.4; in experiment [8], 0.641; in experiment [10], 0.57; in experiment [15], 0.125; in [16] it was 0.094; with Torsin-1A (Homo sapiens) [17], -0.324. For the same molecule, the figures for the composite z-score (with Torsin-1A (Homo sapiens) [18]; in experiment [19]) were 1.2 and 1.5, respectively. The z-score is 0.81 in [7]; 0.507 (inactive) in [9]; 0.0957 (inactive) in experiment [11]; -0.537 (inactive) in [12]; -0.26 (inactive) in experiment [13]; -0.119 (inactive) in experiment [14].
Consider `COC(=O)c1c2oc(c1C(=O)OC)C(=O)N(Cc1ccccc1)Cc1cn(nn1)C[C@H](Cc1ccccc1)NC(=O)N[C@H](CO)CC2`, for which the composite z-score in [1] was 0.402; in [2], 0.848; in experiment [3], -0.0924; in experiment [4], 0.961; in experiment [5] it was 0.183; in experiment [6], -0.107. In addition, the composite z-score in the experiment on Lefty1 is 0.717; in experiment [8] it was 0.134; in [10], 0.131; in experiment [15], -0.25; in experiment [16], -0.154; with Torsin-1A (Homo sapiens) [17] it was -0.0053. The composite z-score in the experiment with Torsin-1A (Homo sapiens) [18] worked out at 0.218; in experiment [19], 0.346. For the same molecule, the z-score in [7] is 0.534; in [9], 0.978 (inactive); in experiment [11] it was -1.84 (inactive); in experiment [12], -1.12 (inactive); in experiment [13], 0.964 (inactive); in experiment [14], -1.16 (inactive).
In the case of `CN1C(=O)C2C=CC(C(O)c3cccc4ccccc34)N(N3CCCCC3)C2C1=O` (stereo not given), the composite z-score turned out to be 2.11 in experiment [1]; 1.15 in [2]; 0.127 in experiment [3]; 0.853 in [4]; 1.23 in experiment [5]; 0.225 in experiment [6]. Further, the composite z-score is 0.789 in the experiment with Lefty1; 1.3 in [8]; 0.156 in experiment [10]; 1.85 in [15]; 0.0582 in experiment [16]; 0.613 with Torsin-1A (Homo sapiens) [17]. For the same molecule, the composite z-score in the experiment with Torsin-1A (Homo sapiens) [18] is 0.781; in [19] it was 0.169. Besides, the z-score in [7] is -0.0645; in [9] it was -0.848 (inactive); in experiment [11], 0.64 (inactive); in experiment [12], 0.32 (inactive); in experiment [13], -0.136 (inactive); in [14], 0.0556 (inactive).
